PubChem BioAssay
Results filed as inconclusive are left out. Unmarked numbers belong to inactive results.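 How the source made its calls: active means cell viability at or below a set limit in both duplicate runs, the limit being the all-compound median minus 4 SD (cut at about 23% in these data, passing the limit was not always enough); inconclusive means no clear call, values can overlap the other calls; inactive means the rest.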

Assay: viability of HCT116 without oncogenic beta-catenin – human colon tumor cells, pilot screen (AID 823);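 further: 0% = wells killed by 20 µM Hyamine and 100% = untreated DMSO cell wells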
Details: HCT116 beta-catenin knockout viability, CellTiter-Glo, 60 h; at 10 µM; stronger effect = lower value
CC1CCc2nn(CC(=O)NCc3ccc4c(c3)OCO4)cc2C1 (stereo not given) showed a viability of 108%. CCC(C)(C(=O)NC1CCCC1)N(Cc1cccs1)C(C)=O (stereo not given) showed a viability of 108%. With COc1ccc(CCNC(=O)c2cnn3ccccc23)c(OC)c1OC the viability was 101%. Work on CC1CCCN(S(=O)(=O)c2coc(C(N)=O)c2)C1 (stereo not given) yielded a viability of 108%. With Cn1c(C(=O)NCC2CCCO2)cc2c(=O)n(C)c3ccccc3c21 (stereo not given) the viability was 92.9%. Compound O=C(Nc1cnn(Cc2ccc(Cl)cc2Cl)c1)c1noc2c1CCCC2 has a viability of 94.7%. Compound Clc1cccc(N2CCN(Cc3nc(-c4ccccc4)no3)CC2)c1 has a viability of 91.5%. Work on COC(=O)C1=C(C)NC(C)=C(C(=O)OC)C1C1CC=CCC1 (stereo not given) yielded a viability of 90.4%. For Cc1nnc(SCC(=O)NCc2ccccc2)s1, the viability was 101%. CC1=C(C(=O)Nc2ccc(F)cc2)C(c2cccc(C)c2)n2nc(CCCO)nc2N1 (stereo not given) gave a viability of 98.2%. Compound CCOc1ccc(OCCCCN(C)C)cc1 has a viability of 96.8%. Work on CCCC(=O)C1=C(N(C)c2ccccc2)CC(C)(C)C(C(=O)OC)C1=O (stereo not given) yielded a viability of 93.7%. Work on CC1Cc2ccccc2N1C(=O)C12CCC(C)(C(=O)C1)C2(C)C (stereo not given) yielded a viability of 85%. For CC1CN(c2ccc(Oc3ccccc3)cc2)c2nc3c(c(=O)n(CC(N)=O)c(=O)n3C)n2C1 (stereo not given), the viability was 104%. COc1ccc(N2CCN(C(c3ccccc3)c3sc4nc(C)nn4c3O)CC2)cc1 (stereo not given) showed a viability of 96.8%. O=C(CCn1c(=O)oc2ccccc21)NCc1ccco1 showed a viability of 102%. COc1cccc(C2CC(c3ccc(C)cc3)n3nc(N)nc3N2)c1 (stereo not given) showed a viability of 103%. Work on Cc1onc(-c2c(Cl)cccc2Cl)c1C(=O)NCC1CCCO1 (stereo not given) yielded a viability of 91.7%. Compound CC(=O)Nc1cccc(NC(=O)CSc2nn3c(=O)c(C)nnc3s2)c1 has a viability of 110%. Compound Cc1ccc2cc(CCNC(=O)C(C)C)c(=O)[nH]c2c1C has a viability of 105%. Work on CCOC(=O)c1c(C)n(C)c2c(C)cc(O)c(OC(C)=O)c12 yielded a viability of 78.5%. Work on CC(C)(O)C#Cc1ccc(C(=O)N2CCN(C(=O)c3ccco3)CC2)cc1 yielded a viability of 92.4%. COc1ccc(-n2ncc3c(N4CCC(C)CC4)ncnc32)cc1 gave a viability of 101%. Compound CCc1nc2sc(C)c(C)c2c(=O)n1CCO has a viability of 104%. With COc1cc2c(cc1OC)CN(C(=O)CSc1nc3[nH]ncc3c(=O)n1-c1ccccc1)CC2 the viability was 101%. For Cc1ccccc1-n1c(Cn2c(=O)sc3ccccc32)nnc1SCC(N)=O, the viability was 107%. Compound Cc1nc2sc(C(c3cccs3)N3CCOCC3)c(O)n2n1 (stereo not given) has a viability of 107%. Cc1nc2ccccc2c2oc(C(=O)N3CCN(C(=O)c4ccco4)CC3)cc12 showed a viability of 101%. Work on CCC(C)NC(=O)c1cn(CC)c2ccc(S(=O)(=O)N(C)C)cc2c1=O (stereo not given) yielded a viability of 92.4%. O=C(OCN1C(=O)c2ccccc2C1=O)C1CCCCC1 showed a viability of 90.2%. O=C(Nc1nc(-c2ccccn2)cs1)C1CC1 gave a viability of 67.3%. COCCOC(=O)C1=C(C)N=c2s/c(=C\c3cccs3)c(=O)n2C1c1cccs1 (stereo not given) gave a viability of 86.3%. Work on CCOC(=O)c1sc2nc(NC(=O)C(C)(C)C)sc2c1C yielded a viability of 74.5%. Compound Cn1c(Cc2ccccc2)nnc1SCC(=O)NC1CCCCC1 has a viability of 97.4%. CCCNC(=O)C1CC(=O)N(c2ccc(OCC(=O)Nc3cc(C)cc(C)c3)cc2)C1 (stereo not given) gave a viability of 92%. For O=P(O)(CN1CCCCCC1)CN1CCCCCC1, the viability was 98.3%. For O=c1oc2c3c4c(cc2cc1-c1nc2ccccc2[nH]1)CCCN4CCC3, the viability was 87.2%. With CCOC(=O)c1[nH]c(C)c(C(=O)NC)c1C the viability was 109%. Work on CCCOc1ccc(C2C(C(=O)OC)=CN(CCOC)C=C2C(=O)OC)cc1 yielded a viability of 81.5%. CCCCN(CC)CCCNC(=O)c1cc2c(=O)n(C)c3ccccc3c2n1C showed a viability of 55.8%.
